The values below come from PubChem BioAssay (EPA / NIEHS).

The target of assay [1] is Peroxisome proliferator-activated receptor gamma (Homo sapiens) (UniProt P37231). The assay can be described thus: NVS_NR_hPPARg: NovaScreen (NVS) Nuclear Receptor Binding Assay for human Peroxisome Proliferator-activated Receptor gamma (PPARg) (AID 2283370). Summed up: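 Chemicals were tested first in duplicate at 25 uM, then in concentration series if active. Binding to cell-free PPARg protein was measured by fluorescence polarization after 2 h, with loss of signal scored against DMSO.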
Chain of Peroxisome proliferator-activated receptor gamma (Homo sapiens) (P37231 whole entry, looked up): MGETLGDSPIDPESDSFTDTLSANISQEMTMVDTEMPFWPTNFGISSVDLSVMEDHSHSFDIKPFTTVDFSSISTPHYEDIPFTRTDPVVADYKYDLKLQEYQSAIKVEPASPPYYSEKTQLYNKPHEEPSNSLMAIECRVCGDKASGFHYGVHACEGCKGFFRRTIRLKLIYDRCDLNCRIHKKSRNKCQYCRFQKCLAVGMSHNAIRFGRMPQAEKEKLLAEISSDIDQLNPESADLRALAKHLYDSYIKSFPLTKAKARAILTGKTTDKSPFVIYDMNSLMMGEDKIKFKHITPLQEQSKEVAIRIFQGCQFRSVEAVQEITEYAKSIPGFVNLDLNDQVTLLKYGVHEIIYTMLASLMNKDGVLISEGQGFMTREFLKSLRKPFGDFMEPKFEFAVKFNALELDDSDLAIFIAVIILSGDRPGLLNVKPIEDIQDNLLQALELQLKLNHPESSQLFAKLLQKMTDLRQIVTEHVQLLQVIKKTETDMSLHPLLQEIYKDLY

The target in assay [2] is Glucocorticoid receptor (Homo sapiens) (UniProt P04150). The assay can be described thus: NVS_NR_hGR: NovaScreen (NVS) Nuclear Receptor Binding Assay for human Glucocorticoid Receptor (GR) (AID 2283363). How it is done: NVS_NR_hGR is a biochemical, single-readout assay that uses extracted gene-proteins in a cell-free assay. Measurements were taken 16 hours after chemical dosing in a 96-well plate.NVS_NR_hGR is one of one assay component(s) measured or calculated from the NVS_NR_hGR assay. It is designed to make measurements of radioligand binding, a form of binding reporter, as detected with scintillation counting signals by Filter-based radiodetection technology.Data from the assay component NVS_NR_hGR was analyzed into 1 assay endpoint. This assay endpoint, NVS_NR_hGR, was analyzed in the positive analysis fitting direction relative to DMSO as the negative control and baseline of activity. Using a type of binding reporter, loss-of-signal activity can be used to understand changes in the binding as they relate to the gene NR3C1. Furthermore, this assay endpoint can be referred to as a primary readout, because the performed assay has only produced 1 assay endpoint. To generalize the intended target to other relatable targets, this assay endpoint is annotated to the nuclear receptor intended target family, where the subfamily is steroidal.
Chain of Glucocorticoid receptor (Homo sapiens) (P04150 whole entry, looked up): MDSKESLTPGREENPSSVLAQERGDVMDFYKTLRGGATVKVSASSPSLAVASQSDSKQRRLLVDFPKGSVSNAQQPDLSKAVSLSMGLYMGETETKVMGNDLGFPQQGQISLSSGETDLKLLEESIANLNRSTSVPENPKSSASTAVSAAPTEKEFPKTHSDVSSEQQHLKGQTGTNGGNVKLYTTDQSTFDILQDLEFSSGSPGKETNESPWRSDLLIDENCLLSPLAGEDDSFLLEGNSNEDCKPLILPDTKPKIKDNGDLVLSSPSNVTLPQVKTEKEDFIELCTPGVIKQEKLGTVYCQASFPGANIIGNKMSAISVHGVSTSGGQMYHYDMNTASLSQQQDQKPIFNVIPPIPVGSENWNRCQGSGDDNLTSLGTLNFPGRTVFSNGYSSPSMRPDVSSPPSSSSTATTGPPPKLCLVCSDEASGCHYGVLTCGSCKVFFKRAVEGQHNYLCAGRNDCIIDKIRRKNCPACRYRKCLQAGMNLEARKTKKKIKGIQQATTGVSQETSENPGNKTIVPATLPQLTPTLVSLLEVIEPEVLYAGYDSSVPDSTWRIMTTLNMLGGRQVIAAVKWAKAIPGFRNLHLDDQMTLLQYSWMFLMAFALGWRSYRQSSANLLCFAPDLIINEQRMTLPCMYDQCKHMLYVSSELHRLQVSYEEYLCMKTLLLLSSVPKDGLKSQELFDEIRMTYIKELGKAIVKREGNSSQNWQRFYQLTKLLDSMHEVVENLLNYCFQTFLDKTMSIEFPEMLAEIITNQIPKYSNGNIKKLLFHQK
Binding assays used specific radioligands (tritiated, iodinated) with non-radioactive competitive displacement ligands in agonist or antagonist protocols (as indicated) and various reference compounds and inhibitors to titrate specific binding to receptors and transporters. Most enzyme assays (CYPs, kinases, phosphatases, proteases, HDACs) used recombinant protein and specific substrates (fluorescence mostly, some colorimetric and radioactive) and inhibitors, followed by a biochemical separation of substrate and product. All assays for the biochemical HTS were initially run in duplicate at a single concentration (10 uM for CYP450 assays and 25 uM for all others). […] Each assay was run with positive and negative controls, and concurrent controls on every plate. The follow-up (secondary) screen tested active chemical-pairs in concentration series, as well as a few additional assays not tested in the primary screen, some selected negative inactives, and several cases re-run in the concentration series for confirmatory purposes.

Assay [3] has as its system guinea pig Dopamine Transporter (DAT), gene 100714898. The assay can be described thus: NVS_TR_gDAT: NovaScreen (NVS) Transporter Assay for guinea pig Dopamine Transporter (DAT) (AID 2283369).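 Also: active compounds lower bound radioligand signal relative to DMSO.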 In outline: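 Scintillation counts of filter-retained radioligand report binding to guinea pig striatal membranes after 2 h. Activity scored as signal loss relative to DMSO, first at 25 uM in duplicate, then in concentration series to 50 uM.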

For assay [4], the target named is human Serotonin Transporter (SERT), SLC6A4 (gene 6532) (UniProt P31645). The assay can be described thus: NVS_TR_hSERT: NovaScreen (NVS) Transporter Assay for human Serotonin Transporter (SERT) (AID 2283372). In outline: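 Radioligand binding to native SERT in human platelet membranes, read by filter-based scintillation counting 1 h after dosing. Primary screen in duplicate at 25 uM; actives followed up in concentration series; loss of signal versus DMSO baseline.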
Chain of human Serotonin Transporter (SERT), SLC6A4 (gene 6532) (P31645 whole entry, looked up): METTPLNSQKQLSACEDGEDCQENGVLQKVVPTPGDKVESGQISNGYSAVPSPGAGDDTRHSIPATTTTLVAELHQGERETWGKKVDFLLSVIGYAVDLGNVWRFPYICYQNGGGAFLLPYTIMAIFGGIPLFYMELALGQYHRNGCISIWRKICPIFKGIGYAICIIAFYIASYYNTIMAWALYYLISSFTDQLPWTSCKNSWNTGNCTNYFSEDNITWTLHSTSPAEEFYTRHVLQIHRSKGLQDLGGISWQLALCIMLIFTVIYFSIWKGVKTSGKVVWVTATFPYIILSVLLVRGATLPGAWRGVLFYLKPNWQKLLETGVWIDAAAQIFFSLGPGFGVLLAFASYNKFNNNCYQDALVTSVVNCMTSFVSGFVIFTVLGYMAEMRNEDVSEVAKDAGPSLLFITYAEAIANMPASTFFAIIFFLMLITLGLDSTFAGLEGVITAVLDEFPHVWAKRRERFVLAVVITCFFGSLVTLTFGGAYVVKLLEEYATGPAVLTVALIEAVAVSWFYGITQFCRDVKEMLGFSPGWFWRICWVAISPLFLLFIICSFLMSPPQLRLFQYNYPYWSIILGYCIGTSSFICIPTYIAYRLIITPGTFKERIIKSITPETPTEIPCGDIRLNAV

Assay [5] has as its target guinea pig Sigma Receptor, Non-selective Binding, SIGMAR1 (gene 100135589) (UniProt Q60492). Kind of assay: NVS_OR_gSIGMA_NonSelective: NovaScreen (NVS) Nuclear Receptor Binding Assay for guinea pig Sigma Receptor, Non-selective Binding (AID 2283367). Summed up:
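Radioligand displacement on guinea pig brain membranes, read by filter-based scintillation counting 1 h after dosing. Loss of signal versus DMSO; initial duplicate single-point screen at 25 uM, actives followed in concentration series.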

Assay [6] has as its target human Adenosine Transporter (Adot), SLC29A1 (gene 2030) (UniProt Q99808). The assay can be described thus: NVS_TR_hAdoT: NovaScreen (NVS) Transporter Assay for human Adenosine Transporter (Adot) (AID 2283368). In outline: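 U937-derived membranes, cell-free radioligand binding, filter scintillation 1 h after dosing. 25 uM duplicate screen; hits (e.g. 30% inhibition) run in concentration-response up to 50 uM; loss of signal versus DMSO.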

Assay [7] concerns the target Nuclear receptor subfamily 1 group I member 2 (Homo sapiens) (UniProt O75469). Kind of assay: NVS_NR_hPXR: NovaScreen (NVS) Nuclear Receptor Binding Assay for human Pregnane X Receptor (PXR) (AID 2283365).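 Also: a drop in FRET signal versus DMSO baseline means the compound binds.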 Summed up: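 Human PXR protein, cell-free; compound added, incubated 2 h, TR-FRET read. Signal decrease vs DMSO = binding. Screened 25 uM duplicate, actives re-run as dilution series.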

Assay [8] addresses Retinoic acid receptor alpha (Homo sapiens) (UniProt P10276). Kind of assay: NVS_NR_hRARa_Agonist: NovaScreen (NVS) Nuclear Receptor Binding Assay for human Retinoic Acid Alpha Receptor Agonism (RAR) (AID 2283361). In outline:
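Cell-free TR-FRET binding readout with extracted receptor protein, read 2 hours after dosing; gain-of-signal fitted relative to DMSO. Screened in duplicate at 25 uM, actives then run in concentration-response.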

Assay [9] deals with human Thyroid Receptor Alpha (TRa), THRA (gene 7067) (UniProt P10827). The assay can be described thus: NVS_NR_hTRa_Antagonist: NovaScreen (NVS) Nuclear Receptor Binding Assay for human Thyroid Receptor Alpha Antagonism (TRa) (AID 2283362). In outline: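 Extracted protein, cell-free; 1 h incubation after dosing; AlphaLISA chemiluminescence binding readout. DMSO = baseline/neg ctrl; signal loss = activity. Primary: duplicate, 25 uM; secondary: conc. series on actives.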
Chain of human Thyroid Receptor Alpha (TRa), THRA (gene 7067) (P10827 whole entry, looked up): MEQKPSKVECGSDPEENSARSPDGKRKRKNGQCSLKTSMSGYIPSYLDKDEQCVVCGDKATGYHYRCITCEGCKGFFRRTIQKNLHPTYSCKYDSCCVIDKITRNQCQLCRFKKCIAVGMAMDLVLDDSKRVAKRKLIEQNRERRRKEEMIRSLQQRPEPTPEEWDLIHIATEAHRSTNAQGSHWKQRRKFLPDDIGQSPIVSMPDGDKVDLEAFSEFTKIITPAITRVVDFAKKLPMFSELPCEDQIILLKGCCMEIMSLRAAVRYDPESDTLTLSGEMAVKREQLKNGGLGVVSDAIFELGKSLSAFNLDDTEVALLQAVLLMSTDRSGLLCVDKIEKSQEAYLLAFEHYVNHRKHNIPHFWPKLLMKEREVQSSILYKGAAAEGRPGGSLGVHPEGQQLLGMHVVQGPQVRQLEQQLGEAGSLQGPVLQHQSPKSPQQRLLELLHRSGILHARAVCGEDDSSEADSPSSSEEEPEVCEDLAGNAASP

For assay [10], the target named is rat Androgen Receptor (AR), Ar (gene 24208) (UniProt P15207). The assay can be described thus: NVS_NR_rAR: NovaScreen (NVS) Nuclear Receptor Binding Assay for rat Androgen Receptor (AR) (AID 2283366). In outline:
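Cell-free radioligand binding on extracts of prostate from testosterone-pretreated rats, read by filter-based scintillation counting 18 h after dosing. Loss of bound signal fitted positively versus DMSO; primary screen in duplicate at 25 uM, actives followed up in concentration series.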

Results filed as inconclusive are left out. Some compounds were tested as several samples or in several runs, with calls that do not always agree. Calls of active or inactive are those of the source. The calls were made as follows: active = hit-call score of the fitted dose curve at least 0.9, where 1 is the maximum; inconclusive = response in the unintended direction; inactive = score below 0.9.

Chain of guinea pig Sigma Receptor, Non-selective Binding, SIGMAR1 (gene 100135589) (Q60492 whole entry, looked up): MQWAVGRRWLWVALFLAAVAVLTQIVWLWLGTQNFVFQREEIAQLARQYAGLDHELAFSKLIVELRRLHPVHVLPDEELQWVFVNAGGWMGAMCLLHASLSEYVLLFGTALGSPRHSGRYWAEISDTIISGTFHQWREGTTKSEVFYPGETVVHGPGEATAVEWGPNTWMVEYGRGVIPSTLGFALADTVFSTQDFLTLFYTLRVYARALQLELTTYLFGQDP
Chain of human Adenosine Transporter (Adot), SLC29A1 (gene 2030) (Q99808 whole entry, looked up): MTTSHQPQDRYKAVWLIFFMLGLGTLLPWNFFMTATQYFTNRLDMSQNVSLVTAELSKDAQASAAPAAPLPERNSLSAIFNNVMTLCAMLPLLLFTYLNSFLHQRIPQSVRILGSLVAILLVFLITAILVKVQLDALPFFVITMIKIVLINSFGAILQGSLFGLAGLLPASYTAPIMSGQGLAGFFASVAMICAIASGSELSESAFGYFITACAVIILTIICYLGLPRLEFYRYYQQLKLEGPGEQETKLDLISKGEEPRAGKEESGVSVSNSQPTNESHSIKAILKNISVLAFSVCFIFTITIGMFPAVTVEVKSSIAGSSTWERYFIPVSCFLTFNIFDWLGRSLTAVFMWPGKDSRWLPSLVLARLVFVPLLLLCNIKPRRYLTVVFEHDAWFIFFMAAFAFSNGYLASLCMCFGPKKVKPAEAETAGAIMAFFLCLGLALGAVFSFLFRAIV
Chain of Retinoic acid receptor alpha (Homo sapiens) (P10276 whole entry, looked up): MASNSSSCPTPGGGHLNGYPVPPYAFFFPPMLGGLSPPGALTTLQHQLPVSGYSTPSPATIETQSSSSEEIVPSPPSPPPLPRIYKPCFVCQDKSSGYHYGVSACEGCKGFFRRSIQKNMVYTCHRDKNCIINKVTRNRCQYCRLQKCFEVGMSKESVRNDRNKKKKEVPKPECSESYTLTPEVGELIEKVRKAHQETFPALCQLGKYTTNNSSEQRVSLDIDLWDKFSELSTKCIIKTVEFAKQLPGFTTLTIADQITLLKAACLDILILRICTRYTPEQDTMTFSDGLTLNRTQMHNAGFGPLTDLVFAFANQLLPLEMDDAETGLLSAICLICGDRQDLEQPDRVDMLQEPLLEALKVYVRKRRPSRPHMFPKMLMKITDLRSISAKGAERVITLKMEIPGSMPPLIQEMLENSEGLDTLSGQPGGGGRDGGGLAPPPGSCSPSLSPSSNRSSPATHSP
Chain of Nuclear receptor subfamily 1 group I member 2 (Homo sapiens) (O75469 whole entry, looked up): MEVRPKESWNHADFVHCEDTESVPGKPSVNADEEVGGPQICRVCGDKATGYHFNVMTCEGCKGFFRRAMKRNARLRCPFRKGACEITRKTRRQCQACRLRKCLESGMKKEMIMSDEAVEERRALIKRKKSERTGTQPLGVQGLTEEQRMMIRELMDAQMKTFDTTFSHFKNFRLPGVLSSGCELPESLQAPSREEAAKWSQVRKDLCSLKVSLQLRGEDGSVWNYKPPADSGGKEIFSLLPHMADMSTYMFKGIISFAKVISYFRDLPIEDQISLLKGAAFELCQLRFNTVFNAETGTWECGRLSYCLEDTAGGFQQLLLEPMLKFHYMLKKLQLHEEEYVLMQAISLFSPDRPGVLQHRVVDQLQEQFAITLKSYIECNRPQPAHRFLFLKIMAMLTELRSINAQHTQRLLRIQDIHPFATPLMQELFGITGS
Chain of rat Androgen Receptor (AR), Ar (gene 24208) (P15207 whole entry, looked up): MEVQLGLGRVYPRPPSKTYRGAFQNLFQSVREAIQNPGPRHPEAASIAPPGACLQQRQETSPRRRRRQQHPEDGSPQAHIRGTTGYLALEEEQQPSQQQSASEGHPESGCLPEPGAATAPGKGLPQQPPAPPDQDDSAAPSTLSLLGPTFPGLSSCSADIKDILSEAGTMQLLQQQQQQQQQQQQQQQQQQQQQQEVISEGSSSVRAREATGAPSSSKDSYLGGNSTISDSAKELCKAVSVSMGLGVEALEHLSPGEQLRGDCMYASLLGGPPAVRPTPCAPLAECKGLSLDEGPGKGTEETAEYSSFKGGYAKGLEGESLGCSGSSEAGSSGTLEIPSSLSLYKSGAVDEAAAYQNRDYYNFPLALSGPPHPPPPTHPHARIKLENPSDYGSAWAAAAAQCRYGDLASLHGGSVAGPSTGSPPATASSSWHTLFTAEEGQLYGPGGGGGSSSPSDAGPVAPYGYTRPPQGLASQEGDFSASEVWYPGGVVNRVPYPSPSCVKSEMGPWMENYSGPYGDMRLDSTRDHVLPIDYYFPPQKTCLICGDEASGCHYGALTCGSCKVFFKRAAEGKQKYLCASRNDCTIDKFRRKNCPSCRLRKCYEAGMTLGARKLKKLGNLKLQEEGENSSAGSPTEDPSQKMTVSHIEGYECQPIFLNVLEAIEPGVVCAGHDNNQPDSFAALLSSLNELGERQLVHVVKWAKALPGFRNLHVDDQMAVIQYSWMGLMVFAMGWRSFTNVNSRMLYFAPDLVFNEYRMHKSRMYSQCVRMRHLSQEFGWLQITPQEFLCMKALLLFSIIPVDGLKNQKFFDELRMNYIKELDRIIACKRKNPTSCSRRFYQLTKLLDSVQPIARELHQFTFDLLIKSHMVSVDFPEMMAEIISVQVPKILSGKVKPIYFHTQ

For `CS(=O)(=O)NC(=O)c1cc(Oc2ccc(C(F)(F)F)cc2Cl)ccc1[N+](=O)[O-]`, the molecule was called inactive in [1].

On to `O=[N+]([O-])c1ccc(Oc2ccc(Cl)cc2Cl)cc1`, for which the molecule was classed as inactive in [2], in [3] and in [4].

As usually defined, the AC50 is the concentration at which the activity in the assay is half-maximal. On to `CC(C)(C)C(O)(CCc1ccc(Cl)cc1)Cn1cncn1` (stereo not drawn), for which the call in [5] was inactive. Moreover, in assay [3], the AC50 is 8.79 µM (active).

Turning to `CCCCCCCCn1sccc1=O`, the results for the AC50 in assay [2], in [6] and in assay [1] were 7.16 µM (active), 16.6 µM (active) and 0.693 µM (active), respectively.

Consider `Nc1ccc(N=Nc2ccccc2)cc1`, for which the AC50 in [3] was 15 µM (active). Also, the call in assay [1] was inactive.

Regarding `CCC(C)c1ccc(O)cc1` (stereo not drawn), in assay [3], the AC50 was 4.96 µM (active).

As to `CCNS(=O)(=O)C(F)(F)C(F)(F)C(F)(F)C(F)(F)C(F)(F)C(F)(F)C(F)(F)C(F)(F)F`, the result in assay [7], in assay [6] and in assay [1] was inactive.

Take `N#CC(Br)(Br)C(N)=O`: in [5], the molecule was called inactive.

As for `CC(C)N(Cc1ccccc1)C(=O)C(C)(C)C`, the AC50 in [3] was 13.7 µM (active).

For the molecule `O=C(Nc1ccccc1)c1ccccc1I`, in assay [3], the AC50 is 12.8 µM (active). The call in assay [1] was inactive.

For the molecule `Nc1ccc(Oc2ccc(N)cc2)cc1`, the AC50 in assay [3] was 2.99 µM (active). Moreover, the call in [1] was inactive.

Consider `Cc1cccc(N)c1N`, for which, in [8], the outcome was inactive. For the same molecule, in assay [1], the AC50 is 0.00229 µM (active).

Turning to `CCCCOC(=O)c1ccccc1C(=O)OCc1ccccc1`, the outcome in assay [5] and in [1] was inactive.

Regarding `Nc1ccc(Cc2ccc(N)cc2)cc1`, the molecule was classed as inactive in assay [3].

As for `CCCCC(CC)COC(=O)c1ccc(C(=O)OCC(CC)CCCC)c(C(=O)OCC(CC)CCCC)c1` (stereo not drawn), in assay [7], the molecule was classed as inactive.

With `C[N+](C)(C)CC1CO1` (stereo not drawn), the molecule was classed as inactive in assay [7].

On to `O=Cc1ccco1`, for which the result in [4] was inactive.

Consider `[Cl-].[Cl-].[Hg+2]`, for which the figures for the AC50 in assay [2], in assay [6] and in assay [3] were 8.46 µM (active), 5.1 µM (active) and 44.2 µM (active), respectively.

In the case of `Oc1ccc2ccc3cccc4ccc1c2c34`, the AC50 in assay [2] is 4.96 µM (active).

Take `CN(C)[C@@H]1C(=O)C(C(N)=O)=C(O)[C@@]2(O)C(=O)C3=C(O)c4c(O)cccc4[C@@](C)(O)[C@H]3C[C@@H]12`: the AC50 in [2] was 15.9 µM (active).

Consider `C[C@]12C=CC3=C4CCC(=O)C=C4CC[C@H]3[C@@H]1CC[C@@H]2O`, for which the AC50 in [8] is 19.6 µM (active) [middle of 4 runs]; in [6], 35.2 µM (active); in [1] it was 41.5 µM (active). Besides, the molecule was classed as inactive in assay [1] and in assay [4].

On to `CCCCCCCCCCCCCN1CC(C)OC(C)C1` (stereo not drawn), for which the molecule was classed as inactive in assay [7]. For the same molecule, in assay [5], the AC50 was 0.0622 µM (active).

As for `c1ccc2c(c1)-c1cccc3cccc-2c13`, in assay [8], the molecule was classed as inactive.

For `O=C(Oc1ccc(Br)cc1)N1CCN2CCC1CC2`, the AC50 was 7.13 µM (active) in [3] and 1.91 µM (active) in assay [4]. Besides, the outcome in [1] was inactive.

As for `O=C(N[C@H](c1ccccc1)[C@@H]1CN2CCC1CC2)c1c(Cl)ccc(C(F)(F)F)c1Cl`, the figures for the AC50 in assay [5], in assay [3] and in [4] were 22.3 µM (active), 29.9 µM (active) and 1.52 µM (active), respectively.

As to `CC(C)(C)OOC(=O)c1ccccc1`, the outcome in [7] and in assay [1] was inactive.

`Nc1ccc(Cl)cc1N`: in [1], the call was inactive.

Turning to `c1ccc(N=Nc2ccccc2)cc1`, in [1], the result was inactive.

`CC(C)COC(=O)c1ccccc1C(=O)OCC(C)C`: in assay [1], the molecule was called inactive.

For the molecule `O=[N+]([O-])C(Br)(CO)CO`, the AC50 in assay [6] is 25 µM (active). For the same molecule, in assay [1], the molecule was called inactive.

Consider `CCCCCOC(=O)c1ccccc1C(=O)OCCCCC`, for which the outcome in assay [2] and in assay [3] was inactive.

`CC(C)(O)c1cnn2c(-c3ccc(F)c(-c4c(F)cccc4C#N)c3)cnc2n1`: in assay [1], the outcome was inactive.

For the molecule `Cn1cc(-c2ccccc2)c(=O)c(-c2cccc(C(F)(F)F)c2)c1`, the call in assay [2], in assay [1] and in [4] was inactive.

Regarding `CCC[CH2][Sn]([Cl])([CH2]CCC)[CH2]CCC`, the AC50 in assay [2] was 0.726 µM (active); in [6] it was 34.6 µM (active); in [3], 11.1 µM (active); in [4] it was 11.2 µM (active).

On to `Cc1cc(N=Nc2ccccc2C)ccc1N`, for which the call in assay [9], in assay [10] and in assay [1] was inactive.

Regarding `CCOC(=O)[C@]1(c2ccccc2)Oc2ccccc2[C@@H]1N`, the AC50 in assay [2] is 25 µM (active); in assay [5], 0.0612 µM (active); in assay [3], 5.45 µM (active); in assay [4] it was 2.56 µM (active). For the same molecule, in assay [1], the call was inactive.

On to `OCCOCCO`, for which the molecule was called inactive in assay [7].

As for `CN(C)c1ccc(C(=O)c2ccc(N(C)C)cc2)cc1`, the molecule was classed as inactive in assay [7]. Further, the AC50 in assay [1] is 25 µM (active).

`Clc1ccc(C(c2ccc(Cl)cc2)C(Cl)Cl)cc1`: the result in [9] was inactive.

With `C=CCc1ccc2c(c1)OCO2`, in [5], the AC50 was 11.6 µM (active).
